According to ChEMBL document CHEMBL3988442, “University of Dundee, Small-Polar-MMV Screening Library” (2021):

Target: AMP-activated protein kinase, AMPK (Homo sapiens) (UniProt P54646+O43741+P54619+Q9UGJ0+Q9Y478+Q13131+Q9UGI9)
Experiment: AMP-dependent Kinase enzyme assay. An in vitro enzyme assay that detects ADP turnover that is directly proportional to AMPK activity. This uses naive AMPK that is activated during the assay with MK-8722
Format: functional
Design: scale not given: direction of the effect not stated beside the values
Conditions: 30 µM

Row | Structure (SMILES) | Percent Effect
1 | N#Cc1c(C2CC2)cc(-c2ccc(F)c(F)c2)nc1N | 10.4%
2 | CN(c1ncc(S(N)(=O)=O)s1)C1CCc2ccccc21 (stereo not given) | 8.8%
3 | COC(=O)c1ncccc1N1CCCC1 | 9.09%
4 | COc1ccccc1CCN(C)C(C)c1nc(-c2cccnc2)no1 (stereo not given) | 1.66%
5 | CS(=O)(=O)CC1(CNc2cc(C#N)c3cc(Cl)ccc3n2)CC1 | -0.595%
6 | COc1ccc(Oc2cc(CN)ccn2)cc1 | -36.1%
7 | CN(C)C(CNC(=O)c1ccnc(-n2cncn2)c1)c1ccccc1 (stereo not given) | -0.565%
8 | CC1CCN(Cc2ccccc2CNC(=O)C2CNC(=O)N2)CC1 (stereo not given) | -1.18%
9 | Cc1noc(-c2ccc(N(C)Cc3cccnc3)nc2)n1 | -3.84%
10 | Cc1ccn(C)c(=O)c1NC(=O)N(C)Cc1cccc(OC(C)C)c1 | -92.7%
11 | Cc1noc(C)c1CN(C)C(=O)c1nc(N2CCCC2)ncc1Cl | 3.43%
12 | Cn1cncc1C(=O)N1CCCC(c2ccn[nH]2)C1 (stereo not given) | -5.31%
13 | COC(=O)N1CCCCC1C(=O)N1CCCN(c2ccnc(C)c2)CC1 (stereo not given) | -3.17%
14 | CC(C)OCCS(=O)(=O)N1CCN(Cc2ccco2)CC1 | -2.52%
15 | COc1ccc(C)cc1CN(C)CC(N)=O | -2.2%
16 | CCCn1nnnc1COC(=O)C1Cc2cc(Cl)ccc2O1 (stereo not given) | 6.63%
17 | CC(=O)c1cccc(OC(C)C(=O)Nc2cnn(CCN(C)C)c2)c1 (stereo not given) | -0.8%
18 | CCS(=O)(=O)NCc1nc(C)cc(N2CCOCC2)n1 | 0.985%
19 | COc1c(C)cnc(CN2CCn3c(nnc3C3CC3)C2)c1C | 8.46%
20 | NC(=O)c1ccnc(N2CCCC(CO)(Cc3ccc(F)cc3)C2)c1 (stereo not given) | 16.1%

Row | Structure (SMILES) | Percent Effect
21 | Cc1cc(CN(CC(N)=O)CC(C)C)on1 | -2.52%
22 | Cc1c(C(=O)NC2CCCOC2)nnn1-c1ccc(Cl)cc1F (stereo not given) | 0.0565%
23 | Fc1ccc(OCCCNC2=NCCN2)cc1 | -0.85%
24 | O=C(CCn1cc(Cl)cn1)N1CCC2(CC1)OCCCC2O (stereo not given) | -8.21%
25 | CCCc1cc(N(CCOC)CC(F)F)n2ncnc2n1 | 11.5%
26 | Cn1cc(NC(=O)N2CCCC2c2ccccn2)ccc1=O (stereo not given) | 40.9%
27 | CCCOc1cc(CNC(=O)Nc2ccccn2)ccn1 | 7.59%
28 | Cc1nccn1-c1nccnc1C1CCCN(C)C1 (stereo not given) | 1.28%
29 | Cn1cc(C(=O)NCc2ccc(OC3CCCCC3)nc2)ccc1=O | -0.122%
30 | c1ccc(CCN2CCN(C3CCOC4(CCOCC4)C3)CC2)nc1 (stereo not given) | -2.83%
31 | Cc1cc(-c2cnc(N3CCN(C)CC3)nc2C(C)C)on1 | 16.2%
32 | CCCOc1cccc(OCc2ccon2)c1 | 4.13%
33 | CC(NCc1cnc(N2CCN(C)CC2)nc1)c1ccc(F)cc1 (stereo not given) | -1.25%
34 | CC(C)(C)CN(CCC#N)C(=O)Nc1cccc(N2CCNC2=O)c1 | -2.8%
35 | CNC(=O)c1cc(NC(=O)Nc2cnn(CC(C)C)c2)ccc1F | -5.42%
36 | O=C(CCC1CCCO1)NCCN1CCCCC1 (stereo not given) | -1.67%
37 | CC(C)(C)c1ncc2c(n1)CN(c1cc(NCCO)nc(N)n1)C2 | -194%
38 | CC(C)NC(=O)c1nc(Cn2c(C(F)(F)F)nc3ccccc32)no1 | 6.13%
39 | COCCn1ccnc1C1CCN(C(=O)CSc2nnc(C)s2)CC1 | 7.22%
40 | CCCC(=O)Nc1cccc(C(=O)N(C)CCCC2CCCO2)c1 (stereo not given) | 7.97%
